pPAFAH inh – pPAFAH enzyme inhibitors, primary screen, biochemical, fluorescence polarization, human; Platelet-activating factor acetylhydrolase (Homo sapiens), Q13093; recombinant pPAFAH, FP-rhodamine probe fluorescence polarization; inhibition, % at 3.39 µM; 330,000 compounds, 1.5% hits;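 active = inhibition above the mean inhibition across the screen plus 3 SD, cut at about 25% in these data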;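 also: inhibitors block binding of the rhodamine activity-based probe so polarization drops; 0% = enzyme with DMSO and 100% = wells lacking pPAFAH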
Target sequence (Q13093 whole entry, looked up): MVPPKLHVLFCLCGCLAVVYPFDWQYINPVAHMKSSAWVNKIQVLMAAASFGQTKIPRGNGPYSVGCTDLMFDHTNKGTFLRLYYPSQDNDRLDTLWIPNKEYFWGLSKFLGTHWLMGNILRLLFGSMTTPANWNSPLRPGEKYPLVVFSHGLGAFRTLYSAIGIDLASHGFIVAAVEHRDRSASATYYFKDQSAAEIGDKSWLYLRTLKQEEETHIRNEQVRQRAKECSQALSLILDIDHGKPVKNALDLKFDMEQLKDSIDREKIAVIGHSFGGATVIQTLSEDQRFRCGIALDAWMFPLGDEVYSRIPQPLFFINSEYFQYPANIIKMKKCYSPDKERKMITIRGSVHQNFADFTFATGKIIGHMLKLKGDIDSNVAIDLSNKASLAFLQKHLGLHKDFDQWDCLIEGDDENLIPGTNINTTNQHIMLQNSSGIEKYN
PAFAH2 inh – PAFAH2 enzyme inhibitors, primary screen, biochemical, fluorescence polarization, human. 340,000 compounds, 0.99% hits. recombinant PAFAH2, FP-rhodamine activity probe. inhibition, % at 3.39 µM. AID 492956, 2010. Platelet-activating factor acetylhydrolase 2, cytoplasmic (Homo sapiens), Q99487;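 active = inhibition above the mean over all tested compounds plus 3 SD, cut at about 30% in these data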;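 also: inhibitors block probe labeling of enzyme so polarization drops; 0% = enzyme with DMSO and 100% = wells lacking PAFAH2 protein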
PAFAH1B3 inh – PAFAH1B3 enzyme inhibitors, primary screen, biochemical, fluorescence polarization, human. Platelet-activating factor acetylhydrolase IB subunit alpha1 (Homo sapiens), Q15102. AID 492972, 2010. inhibition, % at 3.39 µM. recombinant PAFAH1B3, FP-rhodamine probe. 340,000 compounds, 0.28% hits;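 active = inhibition above the screen-wide average of all tested compounds plus 3 SD, cut at about 25% in these data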;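 also: 0% = enzyme with DMSO only and 100% = wells lacking PAFAH1B3 protein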
TCR-CD3 inh – inhibitors of human TCR-CD3 interaction, primary screen, biochemical, fluorescence, TAMRA-labeled TCR probe; T-cell receptor (TCR); inhibition, % at 9.4 µM; 360,000 compounds, 0.37% hits; in the data active = inhibition above about 19%;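 also: recombinant mutant TCR 2C K166C tagged with TAMRA read by polarization; 0% = receptor in buffer alone and 100% = receptor with positive control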
PAFAH1B2 inh – PAFAH1B2 enzyme inhibitors, primary screen, biochemical, fluorescence polarization, human | AID 492953, 2010 | recombinant PAFAH1B2, FP-rhodamine activity probe | Platelet-activating factor acetylhydrolase IB subunit alpha2 (Homo sapiens), P68402 | 340,000 compounds, 1.2% hits | inhibition, % at 3.39 µM;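 active = inhibition above the mean of all tested compounds plus 3 SD, cut at about 24% in these data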;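 also: 0% = enzyme with DMSO and 100% = wells lacking PAFAH1B2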
Target sequence (P68402 whole entry, looked up): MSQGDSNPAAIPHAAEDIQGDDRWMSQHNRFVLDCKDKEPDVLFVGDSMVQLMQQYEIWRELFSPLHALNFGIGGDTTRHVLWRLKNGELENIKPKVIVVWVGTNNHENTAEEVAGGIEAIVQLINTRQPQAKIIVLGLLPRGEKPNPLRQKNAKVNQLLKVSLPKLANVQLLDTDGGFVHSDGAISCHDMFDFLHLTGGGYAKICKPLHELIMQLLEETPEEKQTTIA
* hit, by the source's call; . = not tested or not shown. In the library only some 2.7% were active in any assay of this set; here they are far more common.

SMILES | pPAFAH inh | PAFAH2 inh | PAFAH1B3 inh | TCR-CD3 inh | PAFAH1B2 inh
CC1CCCCC1NS(=O)(=O)c1ccc(S(=O)(=O)N2CCCC2)cc1 (stereo not given) | 26* | 2 | 3 | -5 | 14
COc1ccccc1-n1c(SCC(=O)N2CCOCC2)nc(O)cc1=O | 34* | 0 | 7 | 7 | -4
COCCOC(=O)c1c(C)nc(SCC(=O)Nc2ccc(OC)cc2)c(C#N)c1-c1ccco1 | 27* | 1 | 5 | -6 | -3
CC1CCCC(NC(=O)c2cccc(S(=O)(=O)NCc3ccccc3)c2)C1C (stereo not given) | 3 | 1 | 0 | -5 | 30*
CC1(C)CC2CC(C)(CN2S(=O)(=O)c2cccc(C(=O)OCC(N)=O)c2)C1 (stereo not given) | 2 | 3 | 2 | 4 | 28*
O=C(CSc1nc2ccccc2n1-c1ccccc1)NCC1CCCO1 (stereo not given) | 28* | 4 | 2 | -3 | -1
Cn1c(COc2ccc(Cl)cc2)nnc1SCc1ncc(-c2ccccc2)o1 | -4 | 14 | 12 | 6 | 36*
c1ccc(OCc2nn3c(Cn4cnc5ccccc54)nnc3s2)cc1 | 5 | 4 | 3 | -4 | 27*
N#Cc1c(-c2ccccc2)c(C#N)c2nc3ccccc3n2c1N | 2 | 4 | -4 | 2 | 6
Cc1ccc(CSCCNC(=O)CCSc2ccccc2)cc1 | 12 | 4 | 0 | 3 | 41*
Cc1cccc(CN(C)C[C@@H]2OCc3cnnn3CCCC(=O)N([C@H](C)CO)C[C@H]2C)c1 | . | . | . | 6 | .
O=C(COC(=O)CSc1ccc(F)cc1)NCCCc1ccccc1 | 19 | 9 | 1 | 2 | 29*
Cc1ccccc1NS(=O)(=O)c1ccc(NC(=O)c2nc3ncccn3n2)cc1 | 29* | 4 | 20 | 3 | -4
O=C(CSc1ccc(Cl)cc1)c1ccco1 | 29* | 19 | 0 | . | 21
CC(NS(=O)(=O)c1ccccc1)C1CC2CCC1C2 (stereo not given) | 7 | 11 | 3 | -1 | 25*
CC(NC(=O)CSc1ncccc1C(=O)O)C1CC2CCC1C2 (stereo not given) | 3 | 8 | 0 | 4 | 29*
Cc1ccc(CCNS(=O)(=O)c2ccc3c(c2)NC(=O)C(C)C(=O)N3)cc1 (stereo not given) | 8 | 4 | 11 | -6 | 27*
O=C(CN1CCN(S(=O)(=O)c2ccc(Br)cc2)CC1)N/N=C/c1ccncc1 | -7 | -6 | 8 | 1 | 29*
N/C(Cc1ccc([N+](=O)[O-])cc1)=N\OC(=O)c1ccc(Br)cc1 | 30* | 41* | 6 | 6 | 3
CCCOc1ccc(C(=O)ON=C2CCN(C)CC2)cc1 | 26* | 78* | -4 | 3 | 4
COc1ccc(NS(=O)(=O)c2cccc(C(=O)NNC(=O)CNC(=O)c3ccc(C)cc3)c2)cc1 | 34* | 4 | 13 | -6 | 1
COc1ccc(C)cc1NC(=O)CN1CCN(S(=O)(=O)c2ccc(Cl)cc2)CC1 | -4 | 2 | 9 | -7 | 28*
C[C@H]1CN([C@@H](C)CO)C(=O)c2cccc(NC(=O)Nc3ccc(C(F)(F)F)cc3)c2O[C@H]1CN(C)C | 30* | -13 | 10 | 5 | 3
O=C(COC(=O)c1ccccc1O)Nc1cc(S(=O)(=O)N2CCCCCC2)ccc1Cl | 6 | 2 | 3 | -1 | 2
Cc1ccc(SCC(=O)OCC(=O)N(C)CC(=O)Nc2ccccc2Cl)cc1C | 34* | -1 | 7 | 1 | 5
SMILES | pPAFAH inh | PAFAH2 inh | PAFAH1B3 inh | TCR-CD3 inh | PAFAH1B2 inh
COc1ccc2c(CC(=O)OCC(=O)Nc3cccc(C)c3)coc2c1 | 33* | -3 | 10 | -5 | -4
COCCNC(=S)Nc1ccc(Cl)c(Cl)c1 | 1 | 10 | 1 | -5 | 3
Cc1ccc(C)c(SCC(=O)OCC(=O)c2ccco2)c1 | 28* | 15 | 6 | 6 | 1
CC(CC(=O)Nc1nc2ccccc2[nH]1)n1ccnc1 (stereo not given) | 2 | 9 | 5 | -1 | 7
O=C(C1CC(=O)N(c2ccc3c(c2)OCCO3)C1)N1CCN(S(=O)(=O)c2ccccc2F)CC1 (stereo not given) | . | 4 | 1 | 1 | 0
O=C(COC(=O)c1c[nH]c2ccccc12)Nc1ccc(F)cc1 | 30* | 77* | 1 | 0 | 0
O=C(c1ccc2c(c1)OCCO2)N1CCN(Cc2c(F)cccc2Cl)CC1 | 8 | 9 | 18 | 0 | 3
CCOC(=O)c1c(NC(=O)CSc2nccn2C)sc(C(=O)NC)c1C | 2 | 2 | 9 | 2 | 2
O=[N+]([O-])c1ccccc1N/N=C\c1ccccc1Cl | -1 | -4 | -7 | -8 | -5
COc1ccc(CCNC2CC(=O)N(CCc3ccccc3)C2=O)cc1 (stereo not given) | 0 | 3 | -4 | 0 | -1
O=C(CSc1ccc(Br)cc1)NC1CCS(=O)(=O)C1 (stereo not given) | -9 | 4 | 1 | 1 | 21
CCOc1cc(CNc2ccc(N3CCOCC3)cc2)cc(Br)c1OCC | 25* | 7 | 8 | 2 | 4
Cc1c(Cl)c([N+](=O)[O-])nn1CC(=O)NCc1ccc(Cl)cc1 | 18 | -7 | -5 | 2 | 5
Cc1ccccc1-c1nc2ccccc2c(=O)o1 | . | . | . | 3 | .
COc1ccccc1NS(=O)(=O)c1ccc(NC(=O)c2nc3ncccn3n2)cc1 | . | -4 | 5 | -7 | -2
O=C(O)c1ccc2c(c1)C(=O)/C(=C/c1ccccc1)C2=O | 27* | 13 | 39* | 5 | 21
COC(=O)c1cc2c(c3c4cc(C)ccc4n(S(=O)(=O)c4ccc(OC)cc4)c13)C(=O)N(C)C2 | . | . | . | -7 | .
CC(C)[C@H](NC(=O)C1CCCC1)C(=O)N1CCC[C@H]1C(=O)NCCc1ccccc1Cl | . | . | . | 2 | .
CN(C)c1ccc(N/C=C/C(=O)c2ccco2)cc1 | 28* | 1 | -3 | 12 | 2
CC(=O)c1ccc(S(=O)(=O)N2CCN(C(=O)c3cccc(S(=O)(=O)N4CC(C)OC(C)C4)c3)CC2)cc1 (stereo not given) | . | -5 | -9 | -6 | 5
OCC[C@@H]1C[C@@H](O)[C@H](O)[C@]2(Cc3ccccc3O2)O1 | 0 | -3 | 1 | 1 | 0
CCOc1cc(C=O)ccc1OCCSc1ccc(Cl)cc1 | 13 | -2 | -1 | -3 | 54*
COc1ccc(NC(=O)COC(=O)/C=C/c2cccs2)c(OC)c1 | 7 | 12 | 13 | 1 | 7

Screening results: PubChem, The Scripps Research Institute Molecular Screening Center
